Most compounds without a hit are left out; they make up all but 1.3% or so of the library.
AmpC detergent = qHTS Inhibitors of AmpC Beta-Lactamase (assay with detergent); AmpC hydrolysis of nitrocefin, absorbance 480 nm, 0.01% Triton; Potency, µM (top dose mostly 114 µM), for inactives: at the highest dose activity change, negative = inhibition, usual class: inhibitors; 370,000 compounds, 0.041% hits; AID 485294, 2010;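 note: 0% = no-compound wells and -100% = no-enzyme wells; nearly all actives have a fitted effect of over 25% in size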
Target sequence (P00811 whole entry, looked up): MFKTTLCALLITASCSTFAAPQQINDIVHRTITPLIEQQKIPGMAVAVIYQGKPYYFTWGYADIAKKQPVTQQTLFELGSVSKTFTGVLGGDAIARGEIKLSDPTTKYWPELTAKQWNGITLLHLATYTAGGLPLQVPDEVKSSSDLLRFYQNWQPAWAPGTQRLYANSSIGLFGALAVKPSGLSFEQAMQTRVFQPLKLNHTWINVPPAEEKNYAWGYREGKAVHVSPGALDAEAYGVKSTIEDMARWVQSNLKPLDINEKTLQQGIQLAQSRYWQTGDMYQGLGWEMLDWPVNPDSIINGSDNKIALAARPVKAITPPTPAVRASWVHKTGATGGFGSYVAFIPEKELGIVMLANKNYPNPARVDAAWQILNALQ
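AmpC (5.3 nM in the dispensed reagent) in 20 mM phosphate pH 7.0 with 0.01% (detergent screen) or 0.0001% Triton X-100 was preincubated with compounds for 15 min at room temperature. Nitrocefin was then added from an 800 uM solution, and hydrolysis was followed at 480 nm.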
AMA1-RON2 inh = qHTS for Inhibitors of AMA1-RON; Towards Development of Antimalarial Drug Lead: Primary Screen | Potency, µM (series often up to 58.2 µM), for the others: at the top dose activity change, negative = inhibition, usual class: inhibitors | AID 720542, 2013 | AlphaScreen AMA1-biotinylated RON2 peptide binding | Plasmodium falciparum AMA1 (3D7) - RON2 peptide interaction | 360,000 compounds, 0.2% hits;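 note: 0% = vehicle wells and -100% = peptide control; nearly all actives have a fitted effect of over 45% in size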
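AMA1 (3D7) with his tag at 25 nM final met compounds first, then biotinylated RON2 peptide at 25 nM; detection used donor plus acceptor beads, 10 µg/mL apiece, read by AlphaScreen after 30 min at room temperature.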
AmpC inh no detg = qHTS Inhibitors of AmpC Beta-Lactamase (assay without detergent) | P00811 | AmpC nitrocefin hydrolysis, absorbance 480 nm, 0.0001% Triton | Potency, µM (series often up to 57.1 µM), for inactives: top-dose activity change, negative = inhibition, usual class: inhibitors | 330,000 compounds, 0.52% hits;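 note: plate controls were no compound for no effect and no enzyme for full effect; nearly all actives have a fitted effect of over 20% in size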
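20 mM phosphate pH 7.0 + 0.01% (detergent screen) or 0.0001% Triton X-100; 5.3 nM AmpC reagent; cpd preinc 15 min RT; nitrocefin (800 uM stock) to start; A480 q20 s × 4 min; Activity was normalised to no-enzyme and no-compound control wells.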
FBPA Giardia inh = qHTS Assay for Inhibitors of Fructose-1,6-bisphosphate Aldolase from Giardia Lamblia. purified Giardia FBPA. AID 2451, 2010. 290,000 compounds, 0.71% hits. Potency, µM (titrated, usually from 59.6 µM), for the others: at the highest dose activity, negative = inhibition, most hits filed as inhibitors; note: nearly all actives have a fitted effect of over 55% in size
Target sequence (A8B2U2 whole entry, looked up): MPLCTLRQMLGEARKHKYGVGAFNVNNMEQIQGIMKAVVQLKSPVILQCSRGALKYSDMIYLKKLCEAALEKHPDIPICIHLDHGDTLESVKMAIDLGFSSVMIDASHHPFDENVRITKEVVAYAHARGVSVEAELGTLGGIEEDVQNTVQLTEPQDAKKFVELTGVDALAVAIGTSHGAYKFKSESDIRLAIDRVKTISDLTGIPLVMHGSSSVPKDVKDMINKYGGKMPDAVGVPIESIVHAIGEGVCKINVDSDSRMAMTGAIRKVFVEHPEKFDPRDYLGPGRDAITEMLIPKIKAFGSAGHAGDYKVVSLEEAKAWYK
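40 nM FBPA preincubated 10 min at RT with compound (up to 57.5 uM final), then substrate plus GAPDH/TPI/NAD/arsenate coupling and diaphorase/resazurin added. Fluorescence read after 20 min at RT, 525/598 nm.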
LmPK inhibitor = qHTS Assay for Inhibitors of Leishmania Mexicana Pyruvate Kinase (LmPK); Q27686; purified LmPK, Kinase-Glo ATP luminescence, 1 h; 290,000 compounds, 0.37% hits; Potency, µM (doses to about 57.5 µM), for inactives: top-dose activity change, negative = inhibition, most hits filed as inhibitors; AID 1721, 2009
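0.1 nM LmPK, 0.5 mM PEP, 0.1 mM ADP; 50 mM imidazole pH 7.2, 7 mM MgCl2, 50 mM KCl; 1 h RT. Kinase-Glo luminescence readout, normalized to no-enzyme (full inhibition) and uninhibited wells.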
Active calls of the source: *; ? = inconclusive; . = no result given. Calls come from the whole dose curve; as a rule, active = well fitted curve in the direction sought with a large enough effect; inconclusive = small, poorly fitted or top-dose-only effect, or another doubt; inactive = no such curve, though single readings can be large; an effect the other way counts as inactive or inconclusive. Unless noted, % is set by controls: 0 for no effect and ±100 for the full control effect; potency is the fitted concentration of half-maximal effect.

SMILES	AmpC detergent	AMA1-RON2 inh	AmpC inh no detg	FBPA Giardia inh	LmPK inhibitor
O=C(CCSc1ccccc1)Nc1nc2c(s1)COc1ccccc1-2	?	55.8%	3.16µM*	-9.5%	-4.7%
Cc1ccc(-n2c(C)cc(C(=O)C(=O)Nc3ccccc3)c2C)c(C)c1	26.8%	.	.	.	.
Cc1ccc(/C=N/n2cc(-c3ccccc3)[nH]c2=S)s1	-9.1%	78.9%	-37.2%	2.5%	?
COc1ccc(C(CNC(=O)c2ccc(S(=O)(=O)Nc3ccccc3OC)cc2)N2CCCC2)cc1 (configuration not stated)	.	-3.6%	.	.	.
O=[N+]([O-])c1ccc(Nc2ccc3ccccc3c2)nc1	0.6%	-4.8%	0.316µM*	-3.0%	9.3%
CCCc1cc(=O)[nH]c(SCC(=O)Nc2nc(-c3ccccc3)cs2)n1	1.8%	6.7%	12.6µM*	2.3%	6.2%
Cc1ccc(S(=O)(=O)N2CCCCC2)cc1C(=O)NCCN1CCOCC1	?	-1.4%	-5.6%	.	.
O=C(O)c1ccc(COc2ccccc2Cl)cc1	6.5%	-2.4%	-19.6%	?	-13.8%
CCOc1cc(/C=N/N=C(/N)c2nonc2N)cc(Br)c1OCc1ccc(Cl)cc1	3.2%	-7.0%	15.8µM*	0.3%	3.6%
S=C(NCc1ccco1)Nc1ccc(Br)cn1	-3.9%	30.2%	-2.9%	-2.7%	-2.7%
Cc1ccccc1N1C(=O)/C(=C/c2ccco2)C(=O)NC1=S	44.7µM*	.	7.08µM*	?	-7.5%
CCN1CCN(Cc2cc3c(cc2[N+](=O)[O-])OCO3)CC1	-11.3%	10.1%	-10.1%	?	2.9%
O=C(CCNS(=O)(=O)c1ccc(F)cc1)N1CCN(c2ncccn2)CC1	.	11.3%	.	.	.
Cc1ccc(C(=O)c2cn(Cc3ccccc3C)c3nc(C)ccc3c2=O)cc1	16.1%	.	.	.	.
COc1ncnc2sc(-c3ccccc3)cc12	-11.9%	12.0%	-6.1%	3.7%	12.6µM*
CCCCc1ccc(NC(=O)CSc2nc(=O)[nH]c3c2CCCC3)cc1	3.7%	.	.	.	.
Cc1ccc(C)c(S(=O)(=O)c2nnn3c2nc(Nc2ccc(C)c(C)c2)c2ccccc23)c1	2.5%	.	.	.	.
Cc1ccc(-c2csc(N3CCN(S(=O)(=O)c4ccc5c(c4)NC(=O)CO5)CC3)n2)cc1	0.4%	28.3%	-12.0%	-6.7%	1.6%
CCN(c1ccccc1)S(=O)(=O)c1cc(NC(=O)CSc2n[nH]c(=O)[nH]c2=O)ccc1Cl	-9.4%	0.5%	20µM*	21.7%	4.9%
c1ccc(CNc2ccc(N3CCOCC3)cc2)cc1	.	.	14.1%	.	.
Cc1ccc(S(=O)(=O)/N=C2\C=C(Nc3ccc(O)cc3)C(=O)c3ccccc32)cc1	.	20µM*	-13.5%	.	.
O=c1cc(-c2ccccc2O)oc2c(O)c(O)ccc12	.	.	.	6.29µM*	.
O=C(Nc1nc2ccccc2s1)c1cnccn1	-8.9%	63.0%	-6.5%	5.9%	10µM*
COc1ccc(OC)c(C2C(C(N)=O)=C(C)Nc3nc(CCCO)nn32)c1 (configuration not stated)	?	8.7%	1.58µM*	-12.6%	-2.3%
CCc1cccc(OCC(=O)Nc2ccc(S(=O)(=O)Nc3ccccn3)cc2)c1	-5.5%	2.5%	10µM*	3.9%	0.2%
SMILES	AmpC detergent	AMA1-RON2 inh	AmpC inh no detg	FBPA Giardia inh	LmPK inhibitor
COc1ccc(NC(=O)CCl)cn1	2.1%	.	-14.7%	2.81µM*	4.2%
CCN(CC)CCCn1c(=S)[nH]c2cc(Cl)ccc2c1=O	?	-0.9%	28.2µM*	-0.5%	0.0%
O=c1oc2ccccc2cc1-c1cn2cc(Cc3ccc(Br)cc3)sc2n1	-7.4%	.	.	.	.
O=C(c1ccco1)N1CC2(CC(c3ccc(Cl)cc3)=NO2)CN1Cc1ccc(Br)cc1 (configuration not stated)	.	-4.6%	.	.	.
COc1ccccc1-c1cc(C(=O)Nc2sc3c(c2C#N)CCC(C)C3)c2ccccc2n1 (configuration not stated)	-6.1%	11.7%	?	6.8%	6.4%
Cc1cc(C)c2oc(-c3ccc(Cl)c(NC(=O)c4cccs4)c3)nc2c1	-3.0%	.	.	.	.
O=c1cc(-c2ccccc2)oc2cc(O)c(O)cc12	.	.	.	-11.7%	.
CCOc1ccc(-c2ccc(SCC)nn2)cc1	-3.0%	3.9%	17.4%	1.1%	11.2µM*
CC(=O)Nc1ccc(SCC(CC(C)C)N2CCN(C)CCC2=O)cc1 (configuration not stated)	.	.	.	5.1%	.
COc1ccc(NC(=O)Nc2ccccc2C(N)=O)cc1	-0.3%	2.9%	-22.7%	0.2%	14.1µM*
CC1=C(C(=O)OC(C)C)C(c2cccc([N+](=O)[O-])c2)n2c(cc(=O)[nH]c2=S)N1 (configuration not stated)	-16.0%	33.7%	35.5µM*	19.7%	3.1%
CCC(C)NC(=O)C(Cc1ccccc1)n1cccc1 (configuration not stated)	?	-11.9%	0.501µM*	5.4%	5.8%
O=C1S/C(=C/c2ccccc2)C(=O)N1CC(O)Cn1c2ccccc2c2ccccc21 (configuration not stated)	-11.6%	-12.8%	15.8µM*	-0.6%	-1.0%
COc1ccc(OC)c(C2C(C(=O)Nc3ccc(F)cc3)=C(C)Nc3nc(CCCO)nn32)c1 (configuration not stated)	-3.2%	12.0%	8.91µM*	?	0.2%
CCc1ccc(-n2c(SCC(=O)NC(C)CC)nc3n[nH]c(C)c3c2=N)cc1 (configuration not stated)	1.6%	.	.	.	.
COc1ccc(CNC(=O)CCc2c(C)c3cc4c(C)coc4c(C)c3oc2=O)cc1OC	10.0%	.	.	.	.
COc1cc2c(cc1OC)CN(C(=O)C1CCCN(C(=O)c3ccc(Cl)cc3)C1)CC2 (configuration not stated)	-10.6%	4.3%	95.9%	.	.
Cc1ccc(-c2nc3cnccn3c2Nc2ccc3c(c2)OCO3)o1	?	-18.0%	2.82µM*	4.2%	-7.2%
Cc1ccc(S(=O)(=O)/N=C2\C=C(Nc3cccc(C(=O)O)c3)C(=O)c3ccccc32)c(C)c1	3.6%	?	-11.2%	?	-22.5%
Cc1ccc(S(=O)(=O)/N=C2\C=C(Nc3cccc(C(=O)O)c3)C(=O)c3ccccc32)cc1	-8.7%	-26.9%	-45.6%	0.251µM*	-11.1%
CC(NC(=O)Nc1ccc(Cl)cc1)C(c1cccs1)N1CCOCC1 (configuration not stated)	?	-5.7%	2.51µM*	-6.1%	-1.1%

High-throughput results from PubChem BioAssay.
